Measured values as given in PubChem BioAssay AID618 (Sanford-Burnham Center for Chemical Genomics, 2007).
The campaign covered roughly 87,000 compounds. About 540 (0.62%) were called active. This is one part of a sample in which actives are shown more often than they occur. No rule for the calls is given here. Measured potencies and affinities stand elsewhere.

assay: inhibitors of MT1-MMP promoter transcription, cell-based, luciferase reporter, luminescence (AID 618); settings: MT1-MMP promoter luciferase reporter cells;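 also: actives suppress MT1-MMP promoter-driven transcription so potencies describe inhibitors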

Question: For `COc1ccc(C)cc1S(=O)(=O)N(C)CC(=O)Nc1ccc2c(c1)OCO2`, which outcome is on record?
Answer: inactive

Question: Which outcome does the source give for `Nc1nc(Nc2cccc(F)c2)nc2ccccc12` here?
Answer: inactive

Question: Which outcome does the source give for `CN(C)c1nc(SCc2ccccc2)nc(N2CCOCC2)n1` here?
Answer: inactive

Question: For `CCc1nc(OCC(=O)c2ccccc2)c(C#N)c2c1COC(C)(C)C2`, which outcome is on record?
Answer: inactive

Question: With `Nc1nc(Nc2ccccc2)nc2ccccc12` as the compound, how does the outcome read?
Answer: active

Question: For `CCC(C)C(=O)N1CCc2cc(-c3csc(N)n3)ccc21` (centres undefined), which outcome is on record?
Answer: inactive

Question: With `COCCn1c(=S)[nH]c2cc(C(=O)NCC3CCCO3)ccc2c1=O` (centres undefined) as the compound, how does the outcome read?
Answer: inactive

Question: With `O=C1CC(c2ccc3c(c2)OCO3)Sc2nc3ccccc3n21` (centres undefined) as the compound, how does the outcome read?
Answer: active

Question: For `COc1ccc(C(=O)NC(=O)Nc2cc(C)ccn2)cc1`, which outcome is on record?
Answer: active

Question: Which outcome does the source give for `O=C(CCC1CCCC1)Nc1ccc(OCC(=O)N2CCOCC2)cc1` here?
Answer: inactive

Question: Which outcome does the source give for `CN1CCc2c(sc3c2c(=O)n(-c2ccccc2)c2nnc(SCc4ccc(Cl)cc4)n32)C1` here?
Answer: inactive

Question: For `CCOC(=O)N1CCC(N2C(=O)c3ccc(C(=O)O)cc3C2=O)CC1`, which outcome is on record?
Answer: inactive

Question: With `CC(C)Oc1ccc(C2c3c(oc4ccccc4c3=O)C(=O)N2CCCN2CCOCC2)cc1` (centres undefined) as the compound, how does the outcome read?
Answer: inactive

Question: With `COc1ccc2c(=O)c(-c3nc(C)cs3)coc2c1` as the compound, how does the outcome read?
Answer: active

Question: For `CCCc1nc(SCc2ccccn2)c2c(=O)n(C)c(=O)n(C)c2n1`, which outcome is on record?
Answer: inactive

Question: For `Cc1ccc2c(c1)-c1ccccc1S(=O)(=O)N2`, which outcome is on record?
Answer: inactive

Question: Which outcome does the source give for `CCOC(=O)CSc1nc(C)c2ccc(C)cc2n1` here?
Answer: inactive

Question: With `COc1ccc(C(=O)N2CCN(c3cccc(Cl)c3)CC2)c(OC)c1` as the compound, how does the outcome read?
Answer: inactive

Question: For `CCCC/C(O)=C1\C(=O)CC(C)(C)CC1=Nc1ccccc1OC`, which outcome is on record?
Answer: inactive

Question: For `N#Cc1nn(-c2ccccc2)nc1N1CCCCC1`, which outcome is on record?
Answer: inactive

Question: For `COc1ccc2nc(NC(=O)C3COc4ccccc4O3)sc2c1` (centres undefined), which outcome is on record?
Answer: inactive

Question: For `COc1ccc(-c2nc(-c3cccc(C)c3)no2)cc1OC`, which outcome is on record?
Answer: inactive

Question: Which outcome does the source give for `CCC(C)NS(=O)(=O)c1ccc(NC(=O)c2c(-c3ccccc3)noc2C)cc1` (centres undefined) here?
Answer: inactive

Question: With `COCCn1c(SCc2cnc(-c3ccccc3)s2)nnc1-c1ccncc1` as the compound, how does the outcome read?
Answer: inactive

Question: Which outcome does the source give for `CC1CC(C)(C)NC(=O)O1` (centres undefined) here?
Answer: inactive

Question: With `CCOc1cccc(C(=O)Nc2nccs2)c1` as the compound, how does the outcome read?
Answer: inactive

Question: Which outcome does the source give for `CCC(SCC(=O)OC)C(=O)Nc1nnc(C(C)C)s1` (centres undefined) here?
Answer: inactive

Question: With `COc1ccc(C2C(C#N)=C(C)NC3=C2C(=O)c2ccccc23)cc1` (centres undefined) as the compound, how does the outcome read?
Answer: inactive

Question: Which outcome does the source give for `CCCc1ccc(-c2cc(N)n[nH]2)cc1` here?
Answer: inactive

Question: For `CC1=C/C(=N\OS(=O)(=O)c2ccccc2)C=CC1=O`, which outcome is on record?
Answer: inactive

Question: Which outcome does the source give for `O=C(c1cc(-c2cccc(O)c2)on1)N1CCOCC1` here?
Answer: inactive

Question: Which outcome does the source give for `COc1ccc(CNC(=O)CCCCCn2c(SCC#N)nc3cc4c(cc3c2=O)OCO4)cc1` here?
Answer: inactive

Question: With `COc1cc(-c2nc(-c3ccccn3)no2)cc(OC)c1OC` as the compound, how does the outcome read?
Answer: inactive

Question: For `CCOC(=O)N1CCN(C(=O)CN(C2CCCCC2)S(=O)(=O)c2ccc(Cl)cc2)CC1`, which outcome is on record?
Answer: inactive
